Inconclusive results are not listed. Calls of active or inactive are those of the source. How the source made its calls: active means hit-call score of the fitted dose curve at least 0.9, where 1 is the maximum; inconclusive means response in the unintended direction; inactive means score below 0.9.

The target of the experiment is rat Glycine Receptor, Strychnine-sensitive (GlyRStrySens), Glra1 (gene 25674) (UniProt P07727). The experiment can be described thus: NVS_LGIC_rGlyRStrySens: NovaScreen (NVS) Ligand-Gated Ion Channel Assay for rat Glycine Receptor, Strychnine-sensitive (GlyRStrySens) (AID 2283341). The method in brief: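 Radioligand displacement on rat spinal cord membranes, 1 hr, filter scintillation read-out. Single-concentration duplicate screen at 25 uM; chemicals meeting threshold (e.g., 30% inhibition) rerun in concentration-response up to 50 uM. Loss of binding fitted versus DMSO.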
rat Glycine Receptor, Strychnine-sensitive (GlyRStrySens), Glra1 (gene 25674), sequence (P07727 whole entry, looked up): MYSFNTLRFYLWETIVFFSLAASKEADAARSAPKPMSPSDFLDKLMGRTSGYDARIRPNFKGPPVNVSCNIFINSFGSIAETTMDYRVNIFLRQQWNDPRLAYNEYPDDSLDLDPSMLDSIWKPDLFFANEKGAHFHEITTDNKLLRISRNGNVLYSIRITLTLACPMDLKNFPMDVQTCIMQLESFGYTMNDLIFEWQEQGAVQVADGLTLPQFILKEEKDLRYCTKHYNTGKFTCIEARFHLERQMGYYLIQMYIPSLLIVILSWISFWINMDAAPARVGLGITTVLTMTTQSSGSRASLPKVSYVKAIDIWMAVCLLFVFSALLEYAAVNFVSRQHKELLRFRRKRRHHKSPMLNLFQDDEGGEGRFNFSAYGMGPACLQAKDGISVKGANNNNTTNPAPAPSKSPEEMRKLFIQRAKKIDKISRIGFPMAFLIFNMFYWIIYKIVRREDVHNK
Turning to `CSc1ccc(Oc2ccc(S(N)(=O)=O)cc2CN(C)C)cc1C`, the outcome was inactive.
As a reminder, the AC50 is the midpoint of the concentration-response curve, whichever way the signal moves. As for `CCc1nc(N)nc(N)c1-c1ccc(Cl)cc1`, the AC50 was 2.7 µM (active).
As to `CCCCC(CC)CO` (centres undefined), the compound was called inactive.
The same measure, in the same setting: the result for `CCN(CC)CCOc1ccc(C(=C(Cl)c2ccccc2)c2ccccc2)cc1` reads “inactive”.
